Test results from PubChem BioAssay (NCI).
The panel holds about 83,000 compounds, 20% with a hit somewhere; the sample as a whole holds those more often.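 Percent growth is the endpoint: 0 to 100 indicates growth inhibition (40 means 60% inhibition), 0 means no net growth, and negative values indicate cell death.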 A number with no mark means an inactive call. Active and inactive are the calls of the source. The calls were made as follows: active = growth percent below 10; inactive = the rest.

Each compound was assayed on NCI-H23 lung (assay: NCI-60 one-dose screen, 48 h (100 = growth as untreated, 0 = no growth, -100 = all killed)). Conditions: 10 µM unless noted.
For CCN1CCN(C(=O)[C@]23CCC(C)(C)C[C@@H]2C2=CC[C@@H]4[C@@]5(C)C/C(=C/c6ccncc6)C(=O)C(C)(C)[C@@H]5CC[C@@]4(C)[C@]2(C)CC3)CC1, the growth was -7.07% (active). For COc1ccc(/C=C(\C#N)c2cc3ccccc3n2S(C)(=O)=O)cc1, the growth was 89.8%. Cc1ccc(S(=O)(=O)Nc2ccc(-c3cc(-c4cccc(F)c4)c(C#N)c(=O)[nH]3)cc2)cc1 was tested, and the growth was 87.7%. N#CC1=C(N)Oc2c(c(N)nn2-c2ccccc2)C1c1ccc(Cl)cc1 (stereo unspecified) was tested, and the growth was 93.4%. Work on C=C(C)[C@@H]1CC[C@]2(CN)CC[C@]3(C)[C@H](CC[C@@H]4[C@@]5(C)CCC(=O)NC(C)(C)[C@@H]5CC[C@]43C)[C@@H]12 yielded a growth of 85.3%. CC1(C)[C@@H](O)CC[C@]2(C)[C@H]3CC[C@@H]4[C@H]5[C@H](C(=O)/C=C/c6ccc(C(F)(F)F)cc6)CC[C@]5(CO)CC[C@@]4(C)[C@]3(C)CC[C@@H]12 gave a growth of 56.9%.
